This passage reports inhibition results from ChEMBL document CHEMBL1961873, “Compounds: GSK PKIS; Assays: Nanosyn kinase panel” (2012).

In general, inhibition refers to the relative decrease from the control value, in per cent.

The target in assay [1] is T1, Aurora kinase A (Homo sapiens) (UniProt O14965).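 Note: values are mean percent inhibition.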
T1 sequence (whole entry): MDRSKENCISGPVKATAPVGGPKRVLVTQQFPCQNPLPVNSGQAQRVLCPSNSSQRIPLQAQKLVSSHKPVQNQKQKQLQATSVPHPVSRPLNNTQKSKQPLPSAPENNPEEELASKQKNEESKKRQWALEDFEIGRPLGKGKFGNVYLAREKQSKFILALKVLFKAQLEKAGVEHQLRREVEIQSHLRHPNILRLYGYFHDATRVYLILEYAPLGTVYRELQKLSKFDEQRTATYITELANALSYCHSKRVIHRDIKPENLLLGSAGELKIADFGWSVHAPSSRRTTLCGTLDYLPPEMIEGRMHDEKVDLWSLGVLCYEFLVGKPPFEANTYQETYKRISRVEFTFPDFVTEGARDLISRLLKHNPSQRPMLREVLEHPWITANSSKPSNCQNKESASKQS
As to conditions: at 1 µM.

The target in assay [2] is Aurora kinase B (Homo sapiens) (UniProt Q96GD4). The following applies: at 0.1 µM.
The target is the same in assay [3]. The following applies: at 1 µM.
For assay [4], the target named is T2, Aurora kinase C (Homo sapiens) (UniProt Q9UQB9).
T2 sequence (whole entry): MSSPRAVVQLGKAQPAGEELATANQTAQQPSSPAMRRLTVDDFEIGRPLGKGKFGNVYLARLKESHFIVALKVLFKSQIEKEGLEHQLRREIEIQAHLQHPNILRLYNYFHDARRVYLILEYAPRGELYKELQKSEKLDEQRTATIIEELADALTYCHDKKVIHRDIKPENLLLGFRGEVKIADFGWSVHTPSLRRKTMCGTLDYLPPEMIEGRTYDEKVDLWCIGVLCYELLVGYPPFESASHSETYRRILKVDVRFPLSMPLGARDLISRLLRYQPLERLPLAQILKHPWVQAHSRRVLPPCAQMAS
As to conditions: at 0.1 µM.

The target in assay [5] is T2, Aurora kinase C (Homo sapiens). The following applies: at 1 µM.
For assay [6], the target named is Serine/threonine-protein kinase 10 (Homo sapiens) (UniProt O94804). The following applies: at 0.1 µM.
Assay [7] shares this target. As to conditions: at 1 µM.
Assay [8] concerns the target T3, Mitogen-activated protein kinase kinase kinase kinase 2 (Homo sapiens) (UniProt Q12851).
T3 sequence (whole entry): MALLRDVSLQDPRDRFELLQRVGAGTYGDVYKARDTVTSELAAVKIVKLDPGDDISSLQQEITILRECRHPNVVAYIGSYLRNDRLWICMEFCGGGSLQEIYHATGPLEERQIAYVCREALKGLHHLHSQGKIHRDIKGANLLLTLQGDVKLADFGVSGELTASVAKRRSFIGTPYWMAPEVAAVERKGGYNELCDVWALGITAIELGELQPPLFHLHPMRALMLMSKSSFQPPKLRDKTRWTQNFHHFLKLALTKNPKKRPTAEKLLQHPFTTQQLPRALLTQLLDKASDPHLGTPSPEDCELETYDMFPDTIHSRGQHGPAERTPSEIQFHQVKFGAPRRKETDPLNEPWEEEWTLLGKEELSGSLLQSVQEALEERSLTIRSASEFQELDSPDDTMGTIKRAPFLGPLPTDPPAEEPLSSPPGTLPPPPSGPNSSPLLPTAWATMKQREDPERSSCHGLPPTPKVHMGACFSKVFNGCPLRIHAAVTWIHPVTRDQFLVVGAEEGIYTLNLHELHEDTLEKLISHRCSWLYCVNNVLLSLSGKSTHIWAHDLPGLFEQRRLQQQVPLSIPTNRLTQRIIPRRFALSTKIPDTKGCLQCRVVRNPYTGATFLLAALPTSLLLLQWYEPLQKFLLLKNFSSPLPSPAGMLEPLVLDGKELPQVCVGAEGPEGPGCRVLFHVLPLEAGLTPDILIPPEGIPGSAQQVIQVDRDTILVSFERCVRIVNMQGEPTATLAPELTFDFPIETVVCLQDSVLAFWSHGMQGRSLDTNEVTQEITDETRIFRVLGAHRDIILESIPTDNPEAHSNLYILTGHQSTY
The following applies: at 0.1 µM.

Assay [9] addresses T3, Mitogen-activated protein kinase kinase kinase kinase 2 (Homo sapiens). The following applies: at 1 µM.
In assay [10] the target is Mitogen-activated protein kinase kinase kinase kinase 4 (Homo sapiens) (UniProt O95819). The following applies: at 0.1 µM.
Mitogen-activated protein kinase kinase kinase kinase 4 (Homo sapiens), sequence (O95819 2-1239 limits assumed): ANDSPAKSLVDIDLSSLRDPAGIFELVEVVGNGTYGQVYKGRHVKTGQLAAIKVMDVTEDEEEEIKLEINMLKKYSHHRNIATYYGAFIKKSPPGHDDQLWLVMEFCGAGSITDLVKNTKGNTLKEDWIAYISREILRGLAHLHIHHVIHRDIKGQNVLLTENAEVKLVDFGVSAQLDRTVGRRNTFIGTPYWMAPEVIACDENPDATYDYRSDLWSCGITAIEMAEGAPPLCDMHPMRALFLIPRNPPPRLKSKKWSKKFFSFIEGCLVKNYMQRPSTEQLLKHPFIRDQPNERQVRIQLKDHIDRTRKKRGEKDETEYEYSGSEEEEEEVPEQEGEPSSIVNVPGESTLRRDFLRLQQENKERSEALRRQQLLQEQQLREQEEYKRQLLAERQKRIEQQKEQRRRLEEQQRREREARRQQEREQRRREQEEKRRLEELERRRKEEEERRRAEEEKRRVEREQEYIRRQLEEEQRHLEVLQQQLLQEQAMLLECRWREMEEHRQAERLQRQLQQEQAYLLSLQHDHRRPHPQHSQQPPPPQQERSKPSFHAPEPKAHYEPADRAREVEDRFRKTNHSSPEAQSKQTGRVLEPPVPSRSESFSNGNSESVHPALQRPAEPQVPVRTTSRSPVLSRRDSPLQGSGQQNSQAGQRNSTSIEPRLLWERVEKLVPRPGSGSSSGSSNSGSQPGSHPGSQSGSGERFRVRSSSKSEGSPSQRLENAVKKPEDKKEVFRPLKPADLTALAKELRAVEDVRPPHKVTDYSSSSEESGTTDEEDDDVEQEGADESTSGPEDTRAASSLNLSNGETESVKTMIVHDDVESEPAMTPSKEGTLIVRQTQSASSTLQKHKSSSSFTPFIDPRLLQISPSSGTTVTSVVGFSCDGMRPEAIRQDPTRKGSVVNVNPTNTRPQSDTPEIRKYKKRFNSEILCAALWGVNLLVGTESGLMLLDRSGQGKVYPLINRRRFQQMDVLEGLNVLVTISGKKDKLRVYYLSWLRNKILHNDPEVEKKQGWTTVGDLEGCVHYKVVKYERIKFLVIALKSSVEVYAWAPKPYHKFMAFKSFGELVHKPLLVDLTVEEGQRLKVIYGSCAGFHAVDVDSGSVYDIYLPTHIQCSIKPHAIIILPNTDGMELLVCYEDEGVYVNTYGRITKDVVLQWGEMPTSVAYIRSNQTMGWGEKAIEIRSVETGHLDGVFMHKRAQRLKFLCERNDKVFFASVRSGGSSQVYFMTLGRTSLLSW

Aurora kinase B (Homo sapiens), sequence (Q96GD4 whole entry): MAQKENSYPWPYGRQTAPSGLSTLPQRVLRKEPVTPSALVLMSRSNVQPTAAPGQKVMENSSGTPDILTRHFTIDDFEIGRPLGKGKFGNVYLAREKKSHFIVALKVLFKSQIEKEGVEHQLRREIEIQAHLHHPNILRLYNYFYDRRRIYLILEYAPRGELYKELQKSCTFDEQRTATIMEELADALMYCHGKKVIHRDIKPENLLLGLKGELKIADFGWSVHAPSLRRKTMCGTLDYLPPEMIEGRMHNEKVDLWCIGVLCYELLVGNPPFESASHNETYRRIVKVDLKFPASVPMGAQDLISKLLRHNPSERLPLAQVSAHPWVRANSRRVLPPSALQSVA
Serine/threonine-protein kinase 10 (Homo sapiens), sequence (O94804 whole entry, looked up): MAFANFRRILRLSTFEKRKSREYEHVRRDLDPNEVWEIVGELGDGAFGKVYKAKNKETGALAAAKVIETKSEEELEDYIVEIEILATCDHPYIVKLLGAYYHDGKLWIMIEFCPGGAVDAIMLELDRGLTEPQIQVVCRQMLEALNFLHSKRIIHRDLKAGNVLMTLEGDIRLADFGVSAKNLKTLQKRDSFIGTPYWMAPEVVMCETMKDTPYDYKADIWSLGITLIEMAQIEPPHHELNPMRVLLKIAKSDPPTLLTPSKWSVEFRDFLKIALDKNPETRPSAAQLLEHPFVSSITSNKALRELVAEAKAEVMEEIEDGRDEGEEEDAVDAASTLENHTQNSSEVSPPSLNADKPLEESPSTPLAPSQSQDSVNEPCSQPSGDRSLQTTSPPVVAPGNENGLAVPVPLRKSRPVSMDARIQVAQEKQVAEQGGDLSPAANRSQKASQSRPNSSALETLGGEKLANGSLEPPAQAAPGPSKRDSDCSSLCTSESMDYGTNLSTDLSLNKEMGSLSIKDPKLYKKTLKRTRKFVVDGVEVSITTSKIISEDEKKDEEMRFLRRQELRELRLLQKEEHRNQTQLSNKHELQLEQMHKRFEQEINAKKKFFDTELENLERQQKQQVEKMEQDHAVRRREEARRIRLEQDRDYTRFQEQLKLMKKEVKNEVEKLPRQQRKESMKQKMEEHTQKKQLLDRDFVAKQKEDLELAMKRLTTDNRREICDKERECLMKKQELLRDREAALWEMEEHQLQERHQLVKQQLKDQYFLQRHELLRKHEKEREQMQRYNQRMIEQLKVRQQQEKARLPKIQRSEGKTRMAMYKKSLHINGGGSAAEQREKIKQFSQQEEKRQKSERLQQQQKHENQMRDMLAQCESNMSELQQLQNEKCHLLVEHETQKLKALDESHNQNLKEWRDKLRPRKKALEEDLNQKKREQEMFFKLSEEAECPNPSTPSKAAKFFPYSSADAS

Turning to `[O-][S+]1CCN(Cc2ccc(-c3ccc4ncnc(Nc5ccc(OCc6ccccc6)c(F)c5)c4c3)o2)CC1`, the inhibition in [1] turned out to be 5.78%; in assay [2], 1.65%; in [3], 4.29%; in assay [4], 0.94%; in assay [5] it was 7.34%; in assay [6], 2.71%. Moreover, the inhibition was 6.62% in assay [7], 0.36% in assay [8], 1.57% in assay [9] and 3.5% in [10].

In the case of `CS(=O)(=O)CCNCc1ccc(-c2ccc3ncnc(Nc4ccc(OCc5cccc(F)c5)c(C(F)(F)F)c4)c3c2)o1`, the inhibition is 2.73% in assay [1]; 2.77% in assay [2]; -1.87% in assay [3]; 0.77% in [4]; -1.89% in assay [5]; 3.11% in [6]. The inhibition in [7] is 7.45%; in assay [8] it was 1.28%; in assay [9], 2.47%; in assay [10], 3.22%.

Regarding `CNC(=O)c1cncc(/C=C/c2c(Cl)cccc2Cl)c1`, the inhibition in [1] is 0.47%; in [2] it was -2.93%; in assay [3], 2.43%; in assay [4], -4.44%; in assay [5], 0.68%; in assay [6], 6.82%. The inhibition in [7] came out at 10.6%; in assay [8], 1.03%; in [9], 2.47%; in assay [10], 8.94%.

In the case of `NCc1ccc(-c2nc(-c3ccc(Cl)c(O)c3)c(-c3ccncc3)[nH]2)cc1`, the inhibition is 9.73% in assay [1]; 1.17% in assay [2]; 6.56% in assay [3]; 1.89% in assay [4]; 5.03% in assay [5]; 1.42% in assay [6]. Further, the inhibition is 23.7% in assay [7], 3.14% in assay [8], 4.41% in assay [9] and 4.02% in assay [10].

Regarding `Cn1cc(C=C2C(=O)Nc3cccnc32)c2ccccc21`, the inhibition came out at 57% in [1]; 7.66% in [2]; 55.1% in assay [3]; 5.21% in [4]; 62.6% in assay [5]; 3.81% in assay [6]. Besides, the inhibition in assay [7] is 12%; in assay [8], 2.96%; in [9] it was 17.9%; in [10] it was 6.66%.

Consider `COc1cc2c(cc1Nc1nc(N3CCc4ccccc43)c3cc[nH]c3n1)N(C(=O)CN(C)C)CC2`, for which the inhibition in assay [1] stood at 2.61%; in assay [2], 0.77%; in assay [3], 3.08%; in assay [4], 0.6%; in assay [5] it was 8.2%; in assay [6] it was 1.91%. Besides, the inhibition amounted to 1.24% in [7], 0.88% in assay [8], 3.15% in [9] and 1.37% in [10].

On to `Nc1ncnc2occ(-c3ccc(NC(=O)Nc4cccc(C(F)(F)F)c4)cc3)c12`, for which the inhibition in assay [1] was found to be 60.4%; in assay [2], 30.7%; in [3] it was 66.7%; in assay [4], 42.5%; in [5], 88.8%; in assay [6] it was 26.4%. For the same compound, the inhibition came to 67.9% in assay [7], 28.7% in assay [8], 59.2% in [9] and 2.65% in assay [10].

For the compound `NC(=O)c1cccc(Nc2nccc(Nc3cccc4[nH]ncc34)n2)c1`, the inhibition in [1] was 96.8%; in [2], 24.5%; in assay [3] it was 73.7%; in [4], 39.2%; in assay [5], 100%; in assay [6], -1.55%. The inhibition in assay [7] worked out at 31.9%; in assay [8], 2.55%; in assay [9], 24.3%; in assay [10] it was 2.67%.

Turning to `Cc1nn(C)c2cc(N(C)c3ccnc(Nc4cccc(S(N)(=O)=O)c4)n3)ccc12`, the inhibition in assay [1] was found to be 89.8%; in assay [2], 7.86%; in [3] it was 47.5%; in assay [4] it was 13.3%; in assay [5], 93%; in assay [6] it was 13.3%. The inhibition came out at 51.4% in assay [7], 7.42% in [8], 30.9% in assay [9] and 53.7% in assay [10].

Turning to `CCn1c(-c2nonc2N)nc2cnc(Oc3cccc(NC(=O)c4ccc(OCCN5CCOCC5)cc4)c3)cc21`, the inhibition is 43% in [1]; 2.17% in assay [2]; 8.22% in assay [3]; 1.52% in [4]; 4.33% in [5]; 3.13% in assay [6]. Besides, the inhibition in assay [7] was 9.94%; in assay [8], 0.13%; in assay [9], -1.08%; in assay [10] it was 6.11%.

As to `CC(C)=Cc1cccc2c1/C(=N/Nc1ccc(S(N)(=O)=O)cc1)C(=O)N2`, the inhibition came out at 93.1% in assay [1]; 8.72% in assay [2]; 45% in assay [3]; 5.14% in assay [4]; 65.6% in assay [5]; 1.18% in [6]. Further, the inhibition in assay [7] turned out to be 10.2%; in assay [8], 1.89%; in [9], 6.11%; in [10] it was 3.27%.

For the compound `CS(=O)(=O)CCN(CC#N)Cc1ccc(-c2ccc3ncnc(Nc4ccc(OCc5cccc(F)c5)c(Cl)c4)c3c2)o1`, the inhibition in assay [1] is -0.17%; in assay [2], -3.61%; in assay [3] it was 0.96%; in assay [4], -4.78%; in assay [5] it was 1.4%; in assay [6] it was 3.25%. Also, the inhibition in [7] is 7.32%; in [8], -0.14%; in [9], -0.7%; in [10] it was 3.8%.

With `COc1cc2ncn(-c3cc(OCc4ccccc4C(F)(F)F)c(C(N)=O)s3)c2cc1OC`, the inhibition in assay [1] worked out at 13.7%; in assay [2] it was 3.06%; in assay [3], 26.6%; in assay [4], 4.2%; in assay [5], 35.9%; in [6], 76%. Further, the inhibition was 88.3% in [7], 4.53% in assay [8], 18.1% in assay [9] and 5.97% in [10].

Take `O=C(Nc1n[nH]c2nc(-c3ccco3)c(Br)cc12)C1CC1`: the inhibition was 45.6% in assay [1]; 5.16% in [2]; 14.5% in assay [3]; 2.71% in assay [4]; 29.4% in assay [5]; 6.48% in assay [6]. The inhibition in assay [7] is 11.3%; in [8], -0.14%; in assay [9], 2.51%; in assay [10], 4.76%.

As for `O=C1NC(=O)C(c2ccccc2Cl)=C1Nc1cccc(O)c1`, the inhibition in [1] was 11.6%; in assay [2], 2.88%; in [3] it was 7.74%; in assay [4] it was 1.84%; in [5], 7.14%; in assay [6], 8.75%. The inhibition in [7] came out at 49.3%; in assay [8], 1.12%; in assay [9], 2.09%; in [10] it was 3.71%.

As to `c1cnn2ncc(-c3ccnc(Nc4ccc5c(c4)OCCO5)n3)c2c1`, the inhibition in assay [1] was found to be 85.5%; in assay [2], 14.4%; in assay [3], 65.2%; in [4], 18.8%; in [5], 96.8%; in [6] it was 5.98%. Moreover, the inhibition in assay [7] was determined as 23.8%; in assay [8], 13.6%; in [9], 56.5%; in assay [10], 11.3%.

On to `O=C1NC(=O)C(c2cccc(Cl)c2)=C1Nc1ccc(O)c(Cl)c1`, for which the inhibition in assay [1] amounted to 11.1%; in [2] it was 1.17%; in [3], 6.09%; in assay [4], 1.02%; in assay [5], 13.1%; in assay [6] it was 6.26%. Moreover, the inhibition in assay [7] came out at 46.3%; in assay [8], 4%; in [9] it was 21.3%; in [10], 1.83%.
